The full ranking holds about 2,900 compounds; the median of “NF-kB SEAP reporter activity, fold change vs agonist alone” is about 0.99, and the highest 2% start at about 2.6. The sample as a whole holds a higher share of the highest values than the screen did.
What was measured:
RAW-Dual [1] = assay: NF-kB SEAP reporter activity, fold change vs agonist alone; higher = enhanced NF-kB activity; settings: library stock concentration (final ~1000-fold dilution): 10 mM, cytotoxicity flag (confluency mask): not cytotoxic
Procedure, shortened: (§1)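 After 50 nL of library stock was delivered by pin tool to RAW-Dual macrophages (50,000 cells/well, DMEM, 384-well plates), a PRR agonist was added 1 h later and the plates were kept at 37 °C, 5% CO2. Twenty hours later, IRF was read from supernatant by QuantiLuc luminescence and NF-κB by QuantiBlue absorbance at 620 nm. Reporter activity is stated as fold change over agonist-alone wells. Wells with IncuCyte confluency under 70% of agonist controls in both mask sets were counted as cytotoxic.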

RAW-Dual [2] = assay: NF-kB SEAP reporter activity, fold change vs agonist alone; cytotoxicity flag (confluency mask): not cytotoxic; higher = enhanced NF-kB activity
Procedure, shortened: as §1

[3] = agonist: ODN 1826 (TLR9) 0.5 ug/mL
[4] = agonist: Pam2CSK4 (TLR2/6) 0.1 ug/mL
[5] = agonist: Pam3CSK4 (TLR2/1) 0.1 ug/mL

Row | SMILES | NF-kB SEAP reporter activity (RAW-Dual [1]; agonist: Imiquimod (TLR7) […]) | NF-kB SEAP reporter activity (RAW-Dual [1]; agonist: MPLA (TLR4) […]) | NF-kB SEAP reporter activity (RAW-Dual [2]; agonist: LPS (TLR4) 0.1 ug/mL) | NF-kB SEAP reporter activity (RAW-Dual [2]; [3]) | NF-kB SEAP reporter activity (RAW-Dual [2]; [4]) | NF-kB SEAP reporter activity (RAW-Dual [2]; [5])
1 | Nc1ccc(C(=O)Nc2cccc(-c3nc(N4CCOCC4)c4oc5ncccc5c4n3)c2)cn1 | 1.77 | 2.3 | – | – | – | –
2 | CC1(C)OCCn2c1nc1c(N3CCOCC3)nc(-c3cnc(N)nc3)nc12 | 1.02 | 1.07 | – | – | – | –
3 | Nc1ccc(C(=O)Nc2cccc(-c3nc(N4CCOCC4)c4oc5ncccc5c4n3)c2)cn1 (library stock concentration (final ~1000-fold dilution): 10 mM) | – | – | 2.62 | 0.304 | 0.638 | 0.805
4 | Nc1ccc(-c2cccc(C(=O)Nc3cnc4nc(N5CCOCC5)oc4c3)n2)cn1 | 1.04 | 1.08 | – | – | – | –
5 | N#C/C(C(=O)c1ccc(Cl)cc1Cl)=C1\NC(=O)c2ccccc2N1 | 0.86 | 1.11 | – | – | – | –
6 | Cc1csc(-c2nc[nH]c2-c2ccc3ncsc3c2)n1.Cl (library stock concentration (final ~1000-fold dilution): 10 mM) | – | – | 2.26 | 1.18 | 1.24 | 1.47
7 | Oc1ccc(-c2nc(-c3ccc(F)cc3)c(-c3ccncc3)[nH]2)cc1 | 1.92 | 1.84 | – | – | – | –
8 | CC1OC(OC2C(Oc3cc(O)c4c(c3)OC(c3ccc(O)cc3)CC4=O)OC(CO)C(O)C2O)C(O)C(O)C1O (configuration not stated) (library stock concentration (final ~1000-fold dilution): 10 mM) | – | – | 0.935 | 1.04 | 1.17 | 1.13
9 | CCn1c(-c2nonc2N)nc2cnc(Oc3cccc(NC(=O)c4ccc(OCCN5CCOCC5)cc4)c3)cc21.Cl (library stock concentration (final ~1000-fold dilution): 10 mM) | – | – | 1.31 | 0.288 | 1.12 | 1.56
10 | COc1ccc(C[C@@H]2c3cc(Oc4cc(C[C@@H]5c6cc(OC)c(OC)cc6CCN5C)ccc4O)c(OC)cc3CCN2C)cc1 (library stock concentration (final ~1000-fold dilution): 10 mM) | – | – | 1.06 | 0.182 | 0.121 | 0.622
11 | CC(Oc1cc(-n2cnc3ccc(CN4CCN(C)CC4)cc32)sc1C(N)=O)c1ccccc1C(F)(F)F (configuration not stated) (library stock concentration (final ~1000-fold dilution): 10 mM) | – | – | 1.15 | 0.967 | 0.97 | 0.799
12 | Nc1ccc(-c2cccc(C(=O)Nc3cnc4nc(N5CCOCC5)oc4c3)n2)cn1 (library stock concentration (final ~1000-fold dilution): 10 mM) | – | – | 1.43 | 1.01 | 0.911 | 1.33
13 | N#C/C(C(=O)c1ccc(Cl)cc1Cl)=C1\NC(=O)c2ccccc2N1 (library stock concentration (final ~1000-fold dilution): 10 mM) | – | – | 1.13 | 0.982 | 0.65 | 0.693
14 | CC1OC(OC2C(Oc3cc(O)c4c(c3)OC(c3ccc(O)cc3)CC4=O)OC(CO)C(O)C2O)C(O)C(O)C1O (configuration not stated) | 0.993 | 1.05 | – | – | – | –
15 | Cc1csc(-c2nc[nH]c2-c2ccc3ncsc3c2)n1.Cl | 0.927 | 1.34 | – | – | – | –
16 | N#Cc1cccc(-c2c[nH]c3ncnc(N4CCOCC4)c23)c1 | 1.01 | 0.873 | – | – | – | –
17 | CC(Oc1cc(-n2cnc3ccc(CN4CCN(C)CC4)cc32)sc1C(N)=O)c1ccccc1C(F)(F)F (configuration not stated) | 0.909 | 0.993 | – | – | – | –
18 | Oc1cccc(-c2nc(N3CCOCC3)c3oc4ncccc4c3n2)c1 | 2.46 | 2.44 | – | – | – | –
19 | CC1(C)OCCn2c1nc1c(N3CCOCC3)nc(-c3cnc(N)nc3)nc12 (library stock concentration (final ~1000-fold dilution): 10 mM) | – | – | 1.42 | 0.768 | 0.464 | 0.544
20 | N#Cc1cccc(-c2c[nH]c3ncnc(N4CCOCC4)c23)c1 (library stock concentration (final ~1000-fold dilution): 10 mM) | – | – | 0.963 | 0.792 | 0.588 | 0.962
21 | Oc1cccc(-c2nc(N3CCOCC3)c3oc4ncccc4c3n2)c1 (library stock concentration (final ~1000-fold dilution): 10 mM) | – | – | 4.71 | 0.369 | 0.849 | 1.34
22 | Oc1ccc(-c2nc(-c3ccc(F)cc3)c(-c3ccncc3)[nH]2)cc1 (library stock concentration (final ~1000-fold dilution): 10 mM) | – | – | 2.59 | 0.851 | 1.01 | 1.2
23 | COc1ccc(C[C@@H]2c3cc(Oc4cc(C[C@@H]5c6cc(OC)c(OC)cc6CCN5C)ccc4O)c(OC)cc3CCN2C)cc1 | 0.915 | 1.09 | – | – | – | –
24 | CCn1c(-c2nonc2N)nc2cnc(Oc3cccc(NC(=O)c4ccc(OCCN5CCOCC5)cc4)c3)cc21.Cl | 1.48 | 1.41 | – | – | – | –

Reference: the supplement of paper PMC10037445
